For 59 compounds, survival results are on record in PubChem BioAssay AID463173 (ICCB-Longwood Screening Facility, Harvard Medical School, 2010).

Among all 52,000 compounds or so, about 4,300 (8.3%) were called active. Cut-off read from the data, not from the text of the source: active = survival mostly below about 52% (no sharp cut-off); inactive = mostly above about 56%. Only a selection was taken, and actives are over-represented in it overall.

The assay relates to DeltatarO mutant. As to the kind of experiment: S. aureus survival, RN4220 and DeltatarO strains – OD600, teichoic acid synthesis inhibitors, primary screen (AID 463173). The settings on record: S. aureus RN4220 wild type/DeltatarO growth, OD600, 18 h, stronger effect = lower value, screened at 18.75 µg/mL (by protocol).
As for `COc1ccc(NC(=O)C2CCN(C3=NS(=O)(=O)C(c4ccc(C)c(C)c4)=C3C)CC2)c(OC)c1`, the survival is 91% (inactive). As for `CC1CCN(c2nc3ccccc3nc2C(F)(F)F)CC1`, the figure is 75% (inactive); as for `CC(C)N(C(=O)CSc1nnc(Cc2csc(Nc3ccccc3)n2)o1)C(C)C`, 69% (inactive); as for `Cc1ccc(-n2nc(C(=O)N(C)c3ccccc3Cl)c3c4ccccc4n(C)c3c2=O)cc1`, 88% (inactive). As for `O=C(Nc1ccc(Cl)c(Cl)c1)N1CCC(c2ccccc2)C1` (centres undefined), the survival was 81% (inactive). As for `COc1cccc(Nc2nc3cc(Cl)c(Cl)cc3nc2-n2nc(C)cc2C)c1`, the figure is 98% (inactive). As for `Cc1cc(N(CCO)Cc2ccccc2)n2nc(-c3ccc(C(C)(C)C)cc3)nc2n1`, the figure is 48% (inactive); as for `O=C(Nc1ccc(S(=O)(=O)Nc2ncccn2)cc1)c1ccccc1Cl`, 81% (inactive); as for `CC1CCN(C(=O)CSc2nc3c([nH]c4ccccc43)c(=O)n2-c2ccccc2)CC1`, 75% (inactive). For `Cc1ccc(-n2c(SCC(=O)O)nc3sc4c(c3c2=O)CCCC4)cc1` the value was 90% (inactive).

Consider `CCOC(=O)c1cc(-c2ccc(C)cc2)n(CC(=O)Nc2ccc(OC)c(Cl)c2)c1C`, for which the survival is 67% (inactive). As to `Cc1ccc(NC(=O)CN2C(=O)c3ccccc3Sc3ccc(C(=O)N4CCCC4)cc32)cc1`, the survival is 76% (inactive). Consider `CN1C(=O)CSC1=Nc1cccc(C(=O)O)c1`, for which the survival was 89% (inactive).

In the case of `O=C(O)c1ccc(NC(=O)c2cc3ccccc3o2)cc1`, the survival is 59% (inactive). In the case of `COC(=O)c1ccccc1NC(=O)CCC(=O)N1CC(C)Sc2ccccc21` (centres undefined), the survival is 42% (active). For `Cc1ccc(C(=O)Nc2c(C)nc3ccccn3c2=O)cc1` the value was 74% (inactive); for `CN(C)S(=O)(=O)c1ccc(C(=O)NCCSc2c(-c3ccc(Br)cc3)[nH]c3ccccc23)cc1`, 74% (inactive); for `COC(=O)c1ccccc1NC(=O)c1nc(SCc2ccccc2C)ncc1Cl`, 79% (inactive). As for `Cc1ccc(C)c(CSc2nc3ncccc3[nH]2)c1`, the figure is 73% (inactive); as for `Clc1ccc(CCNC(c2cccc(Cl)c2)c2nnc(-c3ccccc3)o2)cc1` (centres undefined), 11% (active); as for `Cc1ccc(NC(=O)c2ccc(NC(=O)N3CCSc4ncccc43)cc2)c(Cl)c1`, 64% (inactive). As for `CCOC(=O)c1cc2c(=O)n3ccccc3nc2n(Cc2ccco2)c1=NC(=O)c1ccccc1OC`, the survival is 28% (active). Consider `CCc1ccc(CN(Cc2ccco2)c2cnc(S(C)(=O)=O)nc2C(=O)Nc2ccccc2Cl)cc1`, for which the survival was 101% (inactive). On to `O=C(c1cnc(N2CCOCC2)c2ccccc12)N1CCN(c2ccccc2F)CC1`, for which the survival is 71% (inactive).

As to `CCOc1ccc(Nc2c(S(=O)(=O)c3ccc(C)cc3)cnc3ccccc23)cc1`, the survival was 43% (active). For the compound `Cc1ccc(NC(=O)c2nc(S(C)(=O)=O)ncc2N(Cc2cccc(F)c2)Cc2ccco2)cc1C`, the survival is 45% (inactive). For `O=C(NC1CCCC1)C(c1ccccc1)N(CC1CCCO1)C(=O)Cn1nnc2ccccc21` (centres undefined) the value was 89% (inactive); for `Oc1ccc(-c2cccc(-c3ccc(O)cc3)c2)cc1`, 27% (active).

Regarding `CC(=O)Nc1ccccc1-c1nc2ccccc2n(C(C)C(=O)Nc2cccc(C)c2C)c1=O` (centres undefined), the survival was 100% (inactive).

For the compound `Cc1ccc(-n2ncc(C(=O)NCCN3CCc4ccccc4C3)c2C2CCN(C(=O)OC(C)(C)C)CC2)c(C)c1`, the survival is 64% (inactive).

With `O=c1oc2ccccc2cc1-c1cn2cc(Cc3ccccc3F)sc2n1`, the survival was 49% (active).

For the compound `CCCCC(=O)Nc1cccc(OCc2cc(=O)n3ccccc3n2)c1`, the survival is 87% (inactive). For `O=C(Nc1ccccc1)N(Cc1ccc(F)cc1)c1ccccn1` the value was 56% (inactive); for `CC(C)(C)OC(=O)N1CCC(c2c(C(=O)NCc3ccccc3)cnn2-c2cccc(F)c2)CC1`, 108% (inactive); for `Cc1c(Cl)cccc1N1C(N)=C(C#N)C(c2cc(CN3CCOCC3)cs2)C2=C1CCCC2=O` (centres undefined), 128% (inactive). As to `CCOc1ccc(CCNC(=O)c2cnc3c(-c4ccc(F)cc4)c(C)nn3c2C)cc1OCC`, the survival is 134% (inactive). For `O=C(C1COc2ccccc2O1)N(Cc1cccnc1)c1nc2c(F)cccc2s1` (centres undefined) the value was 84% (inactive); for `COc1ccccc1N1CCN(C(=O)CCn2cnc3onc(-c4ccc(F)cc4)c3c2=O)CC1`, 66% (inactive). For the compound `O=C(CN(c1ccc(Cl)c(C(F)(F)F)c1)S(=O)(=O)c1ccccc1)N1CCc2ccccc2C1`, the survival is 42% (inactive). For the compound `COc1ccc(CNC(=O)c2ccc3c(Cl)c4c(nc3c2)CCCC4)c(OC)c1`, the survival was 92% (inactive). For `CC(C)(C)n1cnc2cc(NCc3ccccc3Cl)ccc21` the value was 7% (active); for `Cc1ccc(NC(=O)c2ccc(Cl)cc2Cl)c(C(=O)c2ccccc2)c1`, -1% (active).

On to `COc1ccc(CNc2nc(-c3ccccc3)nn2C(=O)c2ccccc2OC)cc1`, for which the survival was 102% (inactive).

Regarding `CCN(CC)c1ccc(NC(=O)CCc2c(C)nc3ncnn3c2C)c(C)c1`, the survival was 115% (inactive).

As for `O=C(c1ccco1)N1CCN(c2c3c(nc4cc(-c5cccc(F)c5)nn24)CCCC3)CC1`, the survival was 70% (inactive). As for `CCn1cc(C(=O)N2CCN(c3ccc(C(C)=O)cc3)CC2)c2cc(OC)c(OC)cc2c1=O`, the figure is 164% (inactive).

With `CCCCNC(=O)c1ccc2c(c1)ncn2-c1cc(OC)ccc1OC`, the survival is 112% (inactive). For `Cc1ccc(Cc2cn3cc(-c4ccccc4)nc3s2)cc1` the value was 66% (inactive). As for `CCOC(=O)C1CCN(S(=O)(=O)c2cc3c4c(c2)CC(=O)N4CCC3)CC1`, the figure is 83% (inactive).

On to `Cc1cc(C)cc(OCC(=O)N(Cc2ccc(C)o2)C2CCS(=O)(=O)C2)c1` (centres undefined), for which the survival was 89% (inactive). On to `Cc1ccc(NC(=O)C2CCCN(c3ncnc4onc(C)c34)C2)c(Cl)c1` (centres undefined), for which the survival was 74% (inactive).

For `CCC(C(=O)Nc1ccc(F)cc1F)n1nc(-c2ccccc2)c2c(c1=O)CCCC2` (centres undefined), the survival was 38% (active).

Consider `COc1cc(C2c3c(oc4ccc(C)cc4c3=O)C(=O)N2Cc2ccccc2)ccc1O` (centres undefined), for which the survival was 113% (inactive). For `CC(NC(=O)c1ccc2c(c1)N(Cc1ccc(Cl)cc1)C(=O)CS2)c1ccccc1` (centres undefined) the value was 48% (active); for `CCn1c(C(=O)Nc2c(C)cccc2C)cc2sc(Cl)cc21`, 60% (active); for `O=C(Nc1ccc(Cl)cc1)c1cc2c(-c3ccccc3)nn(-c3ccccc3)c2s1`, 51% (inactive). In the case of `O=C(O)c1ccc(N=NN2CCCCC2)cc1`, the survival was 75% (inactive).

Regarding `Cc1cccc(NC(=O)Cn2c(=O)n(CCCCCC(=O)NCc3ccccc3)c(=O)c3sccc32)c1`, the survival was 62% (inactive). In the case of `Cc1nn2c(=O)cc(COC(=O)c3ccccc3NC(=O)c3cccs3)nc2s1`, the survival was 74% (inactive).
